Data: PubChem BioAssay AID493175 (National Center for Advancing Translational Sciences (NCATS), 2011)
Inconclusive results are not listed. Unmarked numbers belong to inactive results. The call rests on the fitted dose curve; in most records, active means well fitted curve in the direction sought with a large enough effect; inconclusive means small, poorly fitted or top-dose-only effect, or another doubt; inactive means no such curve, though single readings can be large or run the other way.

target: Luciferin 4-monooxygenase (Photinus pyralis) (UniProt P08659); assay: miR-21 counterscreen using purified firefly luciferase; conditions: purified P. pyralis luciferase, luminescence; series mostly up to 57.5 µM; activity change, negative = inhibition: at the top concentration
Source text: MLPCN Grant: 1 R21 NS059478-01 Assay Provider: Qihong Huang, The Wistar Institute NCGC Assay Overview: MicroRNAs (miRNAs) are endogenously encoded small (~20-25 nucleotides), nonprotein-coding RNAs that are involved in post-transcriptional repression of target messenger RNAs (mRNAs) (Le and Hannon, 2004). Estimated to be involved in the regulation of 30% of all protein-coding mRNAs (Filipowicz et al., 2008), miRNAs play a significant role in many biological processes including cellular differentiation and tissue development (Ghildiyal and Zamore, 2009). […] Compounds active in the miR-21 FLuc assay were clustered using Leadscope and active chemical series were prioritized based on chemical properties, potential for medicinal chemistry optimization, and SAR. Within each chemical series, representative compounds were re-acquired to test for activity in a secondary assay based on the quality of their CRC, efficacy, and potency. This secondary assay to determine if compounds active in the miR-21 FLuc assay were just luciferase inhibitors. Compounds found active in both the miR-21 FLuc and purified FLuc assays are considered as false positives. Keywords: NIH Roadmap, MLPCN, MLSMR, qHTS, miR-21, firefly luciferase, FLuc, miRNA.
NCGC Assay Protocol Summary: Reagents: 50mM Tris acetate, pH 7.5; 10mM Mg acetate; 10uM D-luciferin (Sigma #L9504); 10uM ATP; 0.01% Tween-20; 0.05% BSA; 10nM P. pyralis luciferase (Sigma #L9506) Control compounds used were two known firefly luciferase inhibitors (compounds (2) and (5) in Auld et al., 2010), and DMSO. Assay Summary: Three microliters containing firefly luciferase substrates in buffer (final concentrations: 50mM Tris acetate, pH 7.5, 10mM Mg acetate, 0.01% Tween-20, 0.05% BSA, 10uM D-luciferin, and 10uM ATP) are dispensed into each well of a Greiner white, solid-bottom 1536-well format plate using a flying reagent dispenser (FRD). These assay plates were then treated with 23nL of compound or DMSO using a Kalypsys pin tool, which allows for delivery of a 6-point interplate titration of each compound to the assay plate (quantitative HTS), with a final compound concentrations ranging from approximately 60 µM to 7pM. One microliter of firefly luciferase in […] Tris-acetate buffer was then delivered by FRD to each well for a final enzyme concentration of 10nM. Luciferase activity was then measured using a ViewLux CCD imager (PerkinElmer), with an average exposure time of 2-30 seconds (2X binning, medium/high gain).

Chain of Luciferin 4-monooxygenase (Photinus pyralis) (P08659 whole entry, looked up): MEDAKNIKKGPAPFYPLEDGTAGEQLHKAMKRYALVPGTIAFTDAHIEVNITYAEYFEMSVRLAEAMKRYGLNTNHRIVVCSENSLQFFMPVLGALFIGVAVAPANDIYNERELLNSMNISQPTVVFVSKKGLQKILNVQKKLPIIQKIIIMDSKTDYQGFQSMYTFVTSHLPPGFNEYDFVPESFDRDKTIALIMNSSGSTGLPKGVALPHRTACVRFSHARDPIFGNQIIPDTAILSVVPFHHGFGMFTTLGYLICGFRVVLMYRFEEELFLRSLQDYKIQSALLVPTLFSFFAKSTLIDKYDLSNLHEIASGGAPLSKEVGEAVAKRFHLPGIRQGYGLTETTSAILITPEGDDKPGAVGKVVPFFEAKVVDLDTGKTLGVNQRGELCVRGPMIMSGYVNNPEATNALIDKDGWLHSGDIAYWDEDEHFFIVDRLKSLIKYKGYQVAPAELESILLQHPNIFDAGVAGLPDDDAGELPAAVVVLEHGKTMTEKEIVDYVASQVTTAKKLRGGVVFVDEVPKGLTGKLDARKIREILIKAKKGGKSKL

Row | SMILES | activity change, negative = inhibition
1 | COc1ccc(-c2nc(SCc3ccccc3)n(S(C)(=O)=O)n2)cc1 | 1.64%
2 | CCC(C)S(=O)(=O)c1oc(-c2cccs2)nc1S(=O)(=O)c1ccccc1 (stereo not given) | -12.1%
3 | NC(=O)c1ccccc1NC(=O)c1ccc(-c2ccc(Br)cc2)o1 | 0.577%
4 | Cc1cccc(N2CCN(C(=O)C3CCN(c4ncnc5c4nc4n5CCCCC4)CC3)CC2C)c1 (stereo not given) | -15.3%
5 | Cc1ccc(CNc2nc(-c3ccco3)nn2S(C)(=O)=O)cc1 | 1.57%
6 | CCCCOc1ccccc1CC1C(=O)Nc2ccc(Br)cc21 (stereo not given) | -3.67%
7 | Nc1c(-c2nc(-c3ccccc3Cl)no2)nnn1-c1ccccc1F | -14.3%
8 | O=C(CSc1nnc(-c2ccc(O)cc2)o1)Nc1ccccc1Br | 4.86%
9 | COc1ccc(Nc2cc(C(=O)NCCCN3CCN(c4ccc(OC)cc4)CC3)c3ccccc3n2)cc1 | -6.17%
10 | Cc1ccc(Nc2ncnc(N)n2)cc1C | -17.6%
11 | CCC(=O)n1nc(-c2cccnc2)nc1NCc1ccc(F)cc1 | -1.65%
12 | Cc1ccc(CNc2nc3nc(C)c(Cl)c(C)n3n2)cc1 | -5.45%
13 | c1ccc(C2=Nn3c(nnc3-c3cc(-c4ccccc4)n[nH]3)SC2)cc1 | -18.1% [at 2.3 µM]
14 | Cc1cccc(-c2nsc(SCC(=O)Nc3ccc4c(c3)OCO4)n2)c1 | -20.1%
15 | COc1ccc(-n2nnc(-c3nc(-c4cccs4)no3)c2N)cc1OC | -9.69%
16 | Nc1c(-c2nc(-c3cccs3)no2)nnn1-c1cccc(F)c1 | -11.2%
17 | Nc1c(C(=O)Nc2ccccc2Br)sc2nc(-c3cccs3)ccc12 | -19%
18 | CCS(=O)(=O)c1ncc(Cl)c(C(=O)N(Cc2ccccc2)c2ccc(OC)cc2)n1 | -13.7%
19 | COCC(=O)Nc1c(C(=O)Nc2ccc3c(c2)OCCO3)oc2ccccc12 | -14.9%
20 | CC(C)S(=O)(=O)c1oc(-c2ccc(F)cc2)nc1S(=O)(=O)c1ccc(F)cc1 | -2.87%

Row | SMILES | activity change, negative = inhibition
21 | Cc1cc(C)n2c(SCc3ccccc3Cl)nnc2n1 | -9.49%
22 | CCS(=O)(=O)n1nc(-c2ccccc2)nc1NCc1ccco1 | -1.7%
23 | CCS(=O)(=O)c1ncc(Cl)c(C(=O)N2CCN(c3cccc(Cl)c3)CC2)n1 | -13.3%
24 | Cc1c(-c2nnc(SCC(=O)Nc3ccccc3F)o2)nnn1-c1ccc(F)cc1 | -20%
25 | CS(=O)(=O)n1nc(-c2ccc(Cl)cc2)nc1SCc1ccccc1 | -8.68%
26 | Cc1cc(C)cc(NC(=O)CSc2nnc(CNC(=O)c3ccco3)o2)c1 | 3.89%
27 | Cc1cc(Nc2cccc(C(F)(F)F)c2)nc2ccc(NC(=O)c3cccnc3)cc12 | 1.05%
28 | CC(C)COc1ccc(C(=O)Nc2cc(-c3ccccc3)no2)cc1 | -23.7%
29 | COc1cccc(-n2nnc(-c3nc(-c4cccs4)no3)c2N)c1 | -9.44%
30 | CC(C)C(=O)Nc1nc2c(s1)CC(C(C)(C)C)CC2 (stereo not given) | -17.6%
31 | Cc1cc(SCC(=O)Nc2nsc(-c3ccc(C(C)(C)C)cc3)n2)nc2ccccc12 | 1.68%
32 | Fc1ccccc1CSc1nnc(-c2cnccn2)n1Cc1ccco1 | -4.71%
33 | Cc1ccc(NC(=O)Cn2nnc(-c3nc(-c4ccc(Cl)cc4)no3)c2N)cc1C | 1.35%
34 | COc1ccc(OCC(=O)Nc2ccc(-c3nc4cc(Cl)ccc4o3)cc2)cc1 | -3.29%
35 | O=C(CSc1nnc(-c2ccc(C(F)(F)F)cn2)o1)Nc1cccc(Cl)c1 | -0.604%
36 | CC(C)(C)c1ccc(NC(=O)CSc2nnc(-c3n[nH]c4ccccc34)o2)cc1 | -19.9%
37 | COc1cc(Cl)c(C)cc1Nc1c2c(nc3ccccc13)CCC2 | 2.63%
38 | Cc1ccc(-c2nc3cnccn3c2Nc2ccccc2)o1 | -19.4%
39 | Cc1ccc(-c2nc(NCc3ccco3)n(S(C)(=O)=O)n2)cc1 | 0.606%
40 | CCc1nonc1NC(=O)c1oc2cc(C)c(C)cc2c1C | 3.62%
